Source: PubChem BioAssay (National Center for Advancing Translational Sciences (NCATS))
KB-V1 cytotox – qHTS assay for MDR1-selective chemotherapeutics: Primary screen using the drug-selected MDR subline cells KB-V1. KB-V1 MDR cells viability, CellTiter-Glo, 72 h. Potency, µM (series often up to 46.1 µM), most hits filed as cytotoxic. 400,000 tested, 3.4% active. AID 1347076, 2019; further: potency means the concentration at half of the fitted maximal effect; nearly all actives have a fitted effect of over 60% in size
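Cytotoxicity toward P-gp-expressing KB-V1 cells was determined as loss of CellTiter-Glo luminescence after 72 h at 37 degrees C. Compounds were tested in quantitative HTS format across a concentration range, with curves fitted to normalized data.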
HT1080-NT tox – qHTS for induction of synthetic lethality in tumor cells producing 2HG: qHTS for the HT-1080-NT fibrosarcoma cell line; HT-1080-NT fibrosarcoma viability, CellTiter-Glo ATP luminescence, 48 h; Potency, µM (titrated, usually from 46.1 µM), for the others: top-dose activity, negative = less viability, hits mostly cytotoxic; 360,000 tested, 1.6% active;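 further: NT is the 2HG producing partner of a matched IDH1 knockdown line; potency means the concentration at half of the fitted maximal effect; 0% = DMSO-treated cells and -100% = media-only wells without cells; nearly all actives have a fitted effect of over 55% in size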
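A 48-hour cytotoxicity screen used HT-1080-NT cells plated 2 hours before compound delivery. ATP-based CellTiter-Glo luminescence measured viability, normalized to DMSO and no-cell controls.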
KB-3-1 cytotox – qHTS assay for MDR1-selective chemotherapeutics: Primary screen using the parental adenocarcinoma cell KB-3-1; KB-3-1 viability, CellTiter-Glo ATP luminescence, 72 h; Potency, µM (series often up to 46.1 µM), actives largely listed as cytotoxic; 400,000 tested, 1.4% active; AID 1347075, 2019; further: potency means the concentration at half of the fitted maximal effect; nearly all actives have a fitted effect of over 60% in size
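Parental KB-3-1 viability, qHTS format: 72 h compound exposure, 37 °C; CellTiter-Glo; media-only wells and DMSO plates as controls; concentration-effect fits on corrected data.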
HT1080 IDH1KD tx – qHTS for induction of synthetic lethality in tumor cells producing 2HG: qHTS for the HT-1080-IDH1KD cell line; HT-1080 IDH1 knockdown viability, ATP luminescence, 48 h; Potency, µM (top dose mostly 46.1 µM), without a hit: at the top dose activity, negative = toxicity, usual class: cytotoxic; 360,000 tested, 2% active;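 further: potency means the concentration at half of the fitted maximal effect; 0% = DMSO wells and -100% = cell-free medium wells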
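Knockdown cells (IDH1KD HT-1080) received compounds 2 h after plating at 750 cells/well and were kept 48 h at 37 °C in 5% FBS RPMI. A CellTiter-Glo luminescence read gave % activity for curve fitting.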
IL-1B inflam inh – qHTS for Inhibitors of Inflammasome Signaling: IL-1-beta AlphaLISA Primary Screen; AID 743279, 2014; 360,000 tested, 4.7% active; THP-1 LPS/ATP IL-1B secretion, AlphaLISA, 16 h; active compounds read low; activity change, % at 57.5 µM; in the data active means activity change below about -50%; inconclusive means mostly about -30% to -49%
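THP-1 cells pretreated 1 hr with compounds (up to 57.5 uM final), then stimulated with LPS (250 ng/mL final) plus ATP (1.25 mM final); secreted IL-1B measured by AlphaLISA after 16 hr, decreased signal indicating inhibition.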
* marks the source's active call; other numbers are inactive results; i = inactive; ? = inconclusive; · = no result shown; [ ] = remark or other dose. The list is not random: actives were taken first. Their share in the collection is about 8.8%. Unless noted, the call rests on the fitted dose curve; in most records, active means well fitted curve in the direction sought with a large enough effect; inconclusive means small, poorly fitted or top-dose-only effect, or another doubt; inactive means no such curve, though single readings can be large; an effect the other way counts as inactive or inconclusive. Unless noted, on the % scale 0 is the no-effect control and ±100 the full control effect.

SMILES	KB-V1 cytotox	HT1080-NT tox	KB-3-1 cytotox	HT1080 IDH1KD tx	IL-1B inflam inh
Fc1cccc(Cl)c1Cn1nnc2c(NCc3ccccn3)ncnc21	?	-9.9%	i	-15.1%	-59.4*
CCN(C1CCCCC1)S(=O)(=O)CCNC(=O)c1ccccc1	4.11µM*	8.2%	i	14.8%	4.8
O=C(NCc1cccc(Br)c1)C1CC(c2ccccc2C(F)(F)F)=NO1 (stereo unspecified)	?	?	?	?	-4.8
CC1C(=O)OC(c2ccc(Cl)cc2)C(C)(C)C1=O (stereo unspecified)	i	14.2%	i	1.7%	-0.4
CCCOc1ccc(C(F)(F)F)cc1NS(=O)(=O)c1ccc(Cl)nc1	i	?	i	?	-64.9*
COc1ccc(NC(=O)Nc2cccc(OC)c2)cc1	i	-1.9%	i	6.2%	-75.4*
O=S(=O)(c1ccc2ccccc2c1)n1nc(-c2ccco2)nc1NCc1cccc(Cl)c1	i	·	i	·	·
COc1cccc(/C=C/C(=O)c2ccc(NS(=O)(=O)c3ccc(C)cc3)cc2)c1	?	?	i	?	-99.4*
CCCn1c(=O)c(C(=O)NCc2ccccn2)c(O)c2ccccc21	i	-29.8%	i	?	-9.5
O=C(O)CSc1nnc2c(n1)[nH]c1ccccc12	i	-6.7%	i	-6.8%	58.5
Cc1ccc(S(=O)(=O)N2CCCC(c3nc4c(nnn4Cc4ccc5c(c4)OCCO5)c(=O)[nH]3)C2)cc1 (stereo unspecified)	i	8.5%	i	8.0%	?
CC(Nc1ccc(-c2nc(-c3ccccn3)no2)cc1[N+](=O)[O-])c1ccccc1 (stereo unspecified)	i	·	i	·	·
N=c1c2c(-c3ccccc3)c(-c3ccccc3)n(Cc3ccco3)c2ncn1CCCO	?	20.6µM*	i	8.2µM*	·
CCOc1ccc(-n2c(O)c(/C=N/NC(=O)C3COc4ccccc4O3)c3ccccc3c2=O)cc1 (stereo unspecified)	?	0.5%	?	-22.6%	11.8
O=C(Nc1ccc(Cl)c([N+](=O)[O-])c1)ONC1=NCCCCC1	i	-2.8%	i	-21.9%	-53.5*
O=C(Nc1ncccn1)c1ccc([N+](=O)[O-])o1	i	?	?	?	-89.6*
O=C(NCC1CCCO1)c1cc2cc(Cl)ccc2[nH]1 (stereo unspecified)	i	-7.2%	i	-6.2%	-72.8*
COc1ccc(Cl)cc1NS(=O)(=O)c1cc(-c2cc(C)no2)ccc1C	3.66µM*	·	13µM*	·	·
Cc1ccc(/C=C2/SC(=S)N(CCCC(=O)Nc3ccc(O)cc3)C2=O)cc1	?	16.4µM*	?	20.6µM*	-62.3*
Cc1csc(SCC(=O)Nc2cc([N+](=O)[O-])ccc2F)n1	i	-2.5%	?	3.2%	95.3
CC(C)NC1=C(Cl)C(=O)c2ccccc2C1=O	i	?	?	7.08µM*	-2.9
CCN(CC)C(=O)[C@H]1C[C@H](CC(=O)NCc2cccc(C(F)(F)F)c2)C(=O)N2CCc3c([nH]c4cc(-c5ccco5)ccc34)[C@]12C	?	?	14.6µM*	?	-58.0*
COc1ccc(C(=O)Nc2cccc(-c3cc4ccccc4oc3=O)c2)cc1[N+](=O)[O-]	i	16.4µM*	i	?	3.2
COc1ccc(-n2nc(C(=O)NCc3ccco3)c3c4ccccc4n(C)c3c2=O)cc1	i	-24.7%	i	-5.3%	28.3
O=C(O)CN(c1ccccc1)S(=O)(=O)c1cc(C(F)(F)F)cc(C(F)(F)F)c1	i	-3.5%	i	2.7%	2.4
SMILES	KB-V1 cytotox	HT1080-NT tox	KB-3-1 cytotox	HT1080 IDH1KD tx	IL-1B inflam inh
CCOc1ccc2ccccc2c1/C=N/NC(=O)CNC(=O)c1ccccc1F	i	1.7%	i	-5.1%	-29.5
COc1ccc(/C=N/NC(=O)c2ccoc2C)cc1CN1CCN(c2ccc(F)cc2)CC1	i	-2.8%	i	0.0%	-13.6
Cc1ccc(CN2CC(C(=O)N3CCN(c4ccccc4Cl)CC3)CC2=O)cc1 (stereo unspecified)	i	5.2%	i	5.6%	-58.2*
CC(C)(CNC(=O)c1ccc(Br)o1)N1CCOCC1	i	-8.1%	i	8.2%	-14.5
Cc1ccc(OCCSCc2nnc(NC(=O)Nc3cccc(Cl)c3)s2)cc1	?	?	5.8µM*	?	-3.5
O=C(CSc1ccccc1C(=O)O)NC1CCCCCC1	i	5.6%	i	4.7%	18.9
CCOc1ccc(NC(=O)CC2C(=O)N(c3ccccc3)C(=O)N2CCc2ccc(OC)cc2)cc1 (stereo unspecified)	i	·	i	·	·
CC1(C)CC(=O)C([N+](=O)[O-])=C(NCCCC(=O)O)C1	i	12.8%	i	9.7%	1.2
CN=C1c2cc3cc(OC)ccc3n2CCN1Cc1ccccc1	16.4µM*	16.4µM*	8.2µM*	23.1µM*	-90.8*
CCCCCn1c(=O)[nH]c2cc(C(=O)NC3CCN(Cc4ccccc4)CC3)ccc2c1=O	i	13.2%	i	12.3%	35.7
Oc1ccc(/C=N/Nc2cc(N3CCOCC3)nc(N3CCOCC3)n2)cc1O	i	-0.7%	i	-1.9%	25.2
O=C(CN(c1cccc([N+](=O)[O-])c1)S(=O)(=O)c1ccccc1)N1CCCCC1	?	2.6%	i	2.2%	-13.5
COCC(=O)N(C)C[C@@H]1Oc2cc(-c3ccc(F)cc3)ccc2S(=O)(=O)N([C@H](C)CO)C[C@H]1C	i	11.7%	i	-6.2%	?
O=C(Nc1cccc(Cl)c1Cl)c1cc2nc(-c3ccc4c(c3)OCO4)cc(C(F)(F)F)n2n1	i	·	?	·	·
S=C(Nc1ccccc1Oc1ccccc1)Nc1cccc(Cl)c1Cl	20.6µM*	3.8%	23.1µM*	26.7%	0.0
CC(=O)c1ccc(Sc2ccccn2)c([N+](=O)[O-])c1	i	20.6%	i	17.9%	-24.1
COc1cccc([C@@H]2Oc3ccc(Br)cc3C(=O)[C@H]2OC(=O)NC2CCCC2)c1	i	-23.8%	?	?	-61.1*
CS(=O)(=O)N(CC(=O)NCCc1ccccc1)C1CCCCC1	23.1µM*	19.3%	i	10.9%	3.4
COc1ccc(C(=O)NC(C(=O)N2CCc3ccccc32)C(C)C)cc1 (stereo unspecified)	8.2µM*	1.2%	i	3.0%	5.1
CCCC[C@@H]1Cc2[nH][nH]c(=O)c2[C@H](c2ccc3ccccc3c2)O1	i	0.3%	i	23.1µM*	-12.0
